Results published in PubChem BioAssay (NCI).
About 79,000 compounds went through this panel and 15% of them were active in at least one assay; those are over-represented in the sample as a whole. Calls of active or inactive are those of the source. No stated cut-off is given here; in the data, active means growth inhibition above about 70%; inactive means the rest.

What was measured:
[1] = NCI Yeast Anticancer Drug Screen. Data for the rad52 strain (AID 147);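 further: 0% = growth of vehicle-treated control cultures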; settings: S. cerevisiae rad52 mutant growth inhibition, stronger effect = higher value
Method in brief: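 Here a repair-compromised yeast strain receives each compound; its growth is then quantified and normalised to vehicle-only controls.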

[2] = NCI Yeast Anticancer Drug Screen. Data for the wt1 strain (AID 149);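 further: 0% = growth of vehicle-treated wt1 cultures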; settings: S. cerevisiae wt1 strain (SPY 50644) growth inhibition, stronger effect = higher value
Method in brief: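 Using yeast strain wt1, compound-induced growth inhibition was determined against vehicle-treated cultures.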

[3] = NCI Yeast Anticancer Drug Screen. Data for the rad50EPP+ strain (AID 151);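 further: 0% = growth of vehicle-treated control cultures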; settings: S. cerevisiae rad50 mutant strain, stronger effect = higher value
Method in brief: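 Read-out is yeast growth inhibition relative to vehicle; cells used were the rad50EPP+ strain.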

[4] = NCI Yeast Anticancer Drug Screen. Data for the mgt1 strain (AID 153); settings: S. cerevisiae mgt1 mutant growth inhibition, stronger effect = higher value
Method in brief: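 Measured: inhibition of mgt1 yeast growth by compound, normalized to vehicle-treated cultures.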

[5] = NCI Yeast Anticancer Drug Screen. Data for the rad50 strain (AID 155);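 further: 0% = growth of vehicle-only cultures of the same strain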; settings: S. cerevisiae rad50 strain growth inhibition, stronger effect = higher value
Method in brief: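 Relative growth inhibition (compound vs vehicle) was measured in yeast with a defined repair-gene alteration.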

[6] = NCI Yeast Anticancer Drug Screen. Data for the mec2-1 strain (AID 157); settings: S. cerevisiae mec2-1 strain, stronger effect = higher value
Method in brief: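 Using mec2-1 yeast: add compound, measure growth, express inhibition versus vehicle-treated cultures.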

[7] = NCI Yeast Anticancer Drug Screen. Data for the rad14 strain (AID 159);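 further: 0% = growth of vehicle-treated control cultures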; settings: S. cerevisiae rad14 strain growth inhibition, stronger effect = higher value
Method in brief: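 Screen for anticancer potential: a yeast strain altered in DNA damage repair is grown with compound, and reduced growth is quantified against vehicle controls.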

[8] = NCI Yeast Anticancer Drug Screen. Data for the sgs1 mgt1 strain (AID 161);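 further: 0% = growth of cultures given vehicle only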; settings: S. cerevisiae sgs1 mgt1 strain, stronger effect = higher value
Method in brief: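 Yeast cells carrying a defined DNA-repair defect were exposed to test compounds. Growth inhibition was measured relative to vehicle-treated controls.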

[9] = NCI Yeast Anticancer Drug Screen. Data for the CLN2oe strain (AID 163);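 further: 0% = growth of vehicle-only control cultures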; settings: S. cerevisiae CLN2oe strain, stronger effect = higher value
Method in brief: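 Whole-cell yeast growth assay. A strain engineered for altered cell-cycle control received compound, and inhibition relative to vehicle-treated cultures was recorded.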

[10] = NCI Yeast Anticancer Drug Screen. Data for the cln2 rad14 strain (AID 165);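 further: 0% = growth equal to vehicle treated cultures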; settings: S. cerevisiae cln2 rad14 strain, stronger effect = higher value
Method in brief: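 Yeast strain cln2 rad14, bearing defects in cell cycle control and DNA repair, serves as the test system; values reflect growth inhibition compared with vehicle.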

[11] = NCI Yeast Anticancer Drug Screen. Data for the bub3 strain (AID 167); settings: S. cerevisiae bub3 mutant strain, stronger effect = higher value
Method in brief: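 Screening used yeast with an engineered genetic alteration affecting cell cycle control. Compound-exposed cultures were compared with vehicle cultures, and reduced growth was taken as inhibition.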

[12] = NCI Yeast Anticancer Drug Screen. Data for the wt2 strain (AID 169);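 further: 0% = growth of vehicle-treated yeast cultures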; settings: S. cerevisiae wt2 strain growth inhibition, stronger effect = higher value
Method in brief: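 Treated yeast vs. vehicle-treated yeast: growth inhibition determined.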

[13] = NCI Yeast Anticancer Drug Screen. Data for the mlh1 strain (AID 171);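 further: 0% = growth of vehicle-treated control cultures of the same strain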; settings: S. cerevisiae mlh1 strain growth inhibition, stronger effect = higher value
Method in brief: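 A yeast strain with a defined genetic lesion serves as the test organism. Cultures receive compound or vehicle, and growth is measured.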

[14] = NCI Yeast Anticancer Drug Screen. Data for the sgs1 strain (AID 173);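 further: 0% = growth of vehicle-only control cultures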; settings: S. cerevisiae sgs1 mutant, stronger effect = higher value
Method in brief: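 A genetically defined yeast mutant is incubated with the test compound, and its growth is compared to that of the same strain given vehicle.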

[15] = NCI Yeast Anticancer Drug Screen. Data for the mlh1 rad18 strain (AID 175); settings: S. cerevisiae mlh1 rad18 strain growth inhibition, stronger effect = higher value
Method in brief: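 Steps: expose repair-defective yeast to compound; measure growth; express inhibition against vehicle-treated controls.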

[16] = NCI Yeast Anticancer Drug Screen. Data for the rad18 strain (AID 177); settings: S. cerevisiae rad18 mutant growth inhibition, stronger effect = higher value
Method in brief: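 Measured value is growth inhibition of a yeast strain bearing a DNA repair alteration, referenced to vehicle-treated cells.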

[17] = at 5.0 µM (retest, dose inferred, filed as 0.5)
[18] = at 50.0 µM (retest, dose inferred, filed as 5.0)

Measured: growth inhibition

CN(C)CCNCCCNc1c2ccccc2nc2cccc([N+](=O)[O-])c12
active: [1]; at 11.0 µM 80% | [1]; at 33.0 µM 89% | [1]; at 100.0 µM 94% | [3]; at 33.0 µM 90% | [3]; at 100.0 µM 95% | [5]; at 33.0 µM 88% | [5]; [18] 93% | [5]; at 50.0 µM 80.8% | [5]; at 100.0 µM 94% | [6]; at 33.0 µM 91% | [6]; [18] 98% | [6]; at 50.0 µM 78.7% | [6]; at 100.0 µM 95% | [7]; at 11.0 µM 92% | [7]; at 33.0 µM 97% | [7]; at 100.0 µM 97% | [8]; [17] 73% | [8]; [18] 95% | [8]; at 50.0 µM 79.7% | [9]; at 100.0 µM 81% | [10]; [17] 80% | [10]; [18] 97% | [10]; at 50.0 µM 97.5% | [11]; [18] 72% | [11]; at 100.0 µM 80% | [12]; at 100.0 µM 91% | [13]; at 100.0 µM 74% | [14]; at 11.0 µM 76% | [14]; at 33.0 µM 84% | [14]; at 100.0 µM 89% | [15]; [17] 73% | [15]; [18] 97% | [15]; at 50.0 µM 88.7% | [16]; at 1.2 µM 88% | [16]; at 3.7 µM 94% | [16]; at 11.0 µM 96% | [16]; at 33.0 µM 96% | [16]; at 100.0 µM 96%
inactive: [1]; at 1.2 µM 23% | [1]; at 3.7 µM 46% | [2]; at 1.2 µM -14% | [2]; at 3.7 µM 9% | [2]; at 11.0 µM 11% | [2]; at 33.0 µM 20% | [2]; at 100.0 µM 50% | [3]; at 1.2 µM 9% | [3]; at 3.7 µM 26% | [3]; at 11.0 µM 69% | [4]; at 1.2 µM 4% | [4]; at 3.7 µM 18% | [4]; at 11.0 µM 20% | [4]; at 33.0 µM 26% | [4]; at 100.0 µM 58% | [5]; at 1.2 µM 9% | [5]; at 3.7 µM 39% | [5]; [17] 17% | [5]; at 11.0 µM 61% | [6]; at 1.2 µM 22% | [6]; at 3.7 µM 18% | [6]; [17] 17% | [6]; at 11.0 µM 50% | [7]; at 1.2 µM -2% | [7]; at 3.7 µM 46% | [9]; at 1.2 µM -2% | [9]; at 3.7 µM -4% | [9]; at 11.0 µM 2% | [9]; at 33.0 µM 22% | [11]; at 1.2 µM -5% | [11]; at 3.7 µM -11% | [11]; [17] -12% | [11]; at 11.0 µM -11% | [11]; at 33.0 µM 6% | [11]; at 50.0 µM -3.8% | [12]; at 1.2 µM 0% | [12]; at 3.7 µM 1% | [12]; at 11.0 µM 11% | [12]; at 33.0 µM 33% | [13]; at 1.2 µM 5% | [13]; at 3.7 µM 18% | [13]; at 11.0 µM 25% | [13]; at 33.0 µM 46% | [14]; at 1.2 µM 31% | [14]; at 3.7 µM 58%
